Key:
Test in all cases: DAPPL (digital affinity profiling via proximity ligation, sequencing); 10 mM Tris-HCl pH 7.5, 50 mM NaCl, 1 mM DTT, 4% glycerol, room temperature, 30 min; GST-TFs on glutathione beads, 16-mer random dsDNA library, 0.1% formaldehyde crosslink after washing; high values mean tight binding
Settings in all cases: protein: recombinant; tags: N-terminal GST; dsDNA, one strand shown
ERG = target: T1, ERG (Homo sapiens, UniProt P11308 1-479)
T1 sequence: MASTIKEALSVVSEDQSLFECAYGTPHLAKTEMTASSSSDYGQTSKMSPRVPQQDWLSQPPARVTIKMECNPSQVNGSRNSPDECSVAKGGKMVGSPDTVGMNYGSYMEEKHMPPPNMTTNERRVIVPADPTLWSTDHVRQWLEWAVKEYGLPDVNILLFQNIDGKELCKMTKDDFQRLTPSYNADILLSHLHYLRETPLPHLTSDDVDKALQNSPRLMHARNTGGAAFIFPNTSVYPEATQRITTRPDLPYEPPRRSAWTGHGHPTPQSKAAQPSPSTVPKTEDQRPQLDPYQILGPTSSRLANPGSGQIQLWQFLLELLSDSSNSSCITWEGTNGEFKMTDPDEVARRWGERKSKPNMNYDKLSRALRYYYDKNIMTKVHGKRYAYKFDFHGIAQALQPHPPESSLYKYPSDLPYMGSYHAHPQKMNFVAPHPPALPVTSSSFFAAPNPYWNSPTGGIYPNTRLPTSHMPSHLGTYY
In short: (§1)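 Beads coated with glutathione captured GST-fused human transcription factors that had been expressed in yeast, and the factors were then given DNA barcodes and pooled with a tag-only sample. The pools were incubated with 200 nmole of a random double-stranded 16-mer DNA library in Tris/NaCl/DTT/glycerol buffer for 30 min at room temperature, washed, crosslinked with 0.1% formaldehyde and proximity-ligated with BsaI/T4 ligase at 37 °C for 1 h. PCR amplification and Illumina NextSeq500 sequencing came last. Binding signal is each hexamer's read frequency for a factor divided by its frequency for the tag-only sample.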

SPIB = SPIB (Homo sapiens, UniProt Q01892 1-262)
In short: as §1

ETV5 = ETV5 (Homo sapiens, UniProt P41161 1-510)
In short: as §1

SPIC = target: T2, SPIC (Homo sapiens, UniProt Q8N5J4 1-248)
T2 sequence: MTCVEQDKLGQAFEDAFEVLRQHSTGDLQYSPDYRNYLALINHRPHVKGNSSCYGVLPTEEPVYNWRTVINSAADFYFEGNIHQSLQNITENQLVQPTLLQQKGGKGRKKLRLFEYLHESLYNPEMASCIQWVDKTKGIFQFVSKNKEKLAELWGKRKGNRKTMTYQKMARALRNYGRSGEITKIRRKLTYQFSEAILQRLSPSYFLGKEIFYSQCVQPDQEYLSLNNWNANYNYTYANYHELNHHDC
In short: as §1

SPDEF = target: T3, SPDEF (Homo sapiens, UniProt O95238 1-335)
T3 sequence: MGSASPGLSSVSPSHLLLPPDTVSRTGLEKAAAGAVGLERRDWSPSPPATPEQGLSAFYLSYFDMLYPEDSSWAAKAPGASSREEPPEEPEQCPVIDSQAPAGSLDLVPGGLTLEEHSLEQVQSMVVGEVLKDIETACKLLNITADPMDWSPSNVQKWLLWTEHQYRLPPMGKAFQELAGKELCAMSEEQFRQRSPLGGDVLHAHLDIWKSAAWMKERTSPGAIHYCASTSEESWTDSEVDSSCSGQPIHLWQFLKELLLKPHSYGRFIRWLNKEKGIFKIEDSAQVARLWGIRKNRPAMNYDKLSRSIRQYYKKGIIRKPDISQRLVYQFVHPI
In short: as §1

ETV3 = target: T4, ETV3 (Homo sapiens, UniProt P41162-2 1-143)
T4 sequence: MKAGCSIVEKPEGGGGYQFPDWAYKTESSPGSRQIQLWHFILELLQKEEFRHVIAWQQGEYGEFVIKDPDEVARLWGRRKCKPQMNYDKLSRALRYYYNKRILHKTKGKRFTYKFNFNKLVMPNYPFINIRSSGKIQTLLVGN
In short: as §1

ELK1 = target: T5, ELK1 (Homo sapiens, UniProt P19419 1-428)
T5 sequence: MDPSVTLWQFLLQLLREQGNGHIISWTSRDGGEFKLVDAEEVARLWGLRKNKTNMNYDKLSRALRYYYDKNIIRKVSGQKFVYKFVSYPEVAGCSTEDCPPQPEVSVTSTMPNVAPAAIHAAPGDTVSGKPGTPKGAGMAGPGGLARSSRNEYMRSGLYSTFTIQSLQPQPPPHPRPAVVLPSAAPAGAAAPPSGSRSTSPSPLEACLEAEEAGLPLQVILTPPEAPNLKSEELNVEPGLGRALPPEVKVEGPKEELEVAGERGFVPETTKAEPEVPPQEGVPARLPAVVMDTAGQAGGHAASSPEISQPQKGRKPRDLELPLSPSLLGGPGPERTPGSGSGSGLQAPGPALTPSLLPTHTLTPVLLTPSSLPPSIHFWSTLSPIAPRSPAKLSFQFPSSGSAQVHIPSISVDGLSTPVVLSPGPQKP
In short: as §1

GABPA = target: T6, GABPA (Homo sapiens, UniProt Q06546 1-454)
T6 sequence: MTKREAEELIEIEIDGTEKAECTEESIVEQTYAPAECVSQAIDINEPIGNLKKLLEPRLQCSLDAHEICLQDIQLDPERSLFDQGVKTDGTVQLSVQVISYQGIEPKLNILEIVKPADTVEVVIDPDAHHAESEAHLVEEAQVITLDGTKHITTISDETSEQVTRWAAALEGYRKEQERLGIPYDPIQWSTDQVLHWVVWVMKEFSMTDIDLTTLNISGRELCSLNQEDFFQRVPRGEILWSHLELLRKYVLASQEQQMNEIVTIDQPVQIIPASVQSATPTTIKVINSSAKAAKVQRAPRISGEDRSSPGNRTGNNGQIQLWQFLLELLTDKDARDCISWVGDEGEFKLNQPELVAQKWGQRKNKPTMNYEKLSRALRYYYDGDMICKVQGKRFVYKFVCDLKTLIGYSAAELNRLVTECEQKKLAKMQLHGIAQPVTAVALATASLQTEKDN
In short: as §1

ELF3 = target: T7, ELF3 (Homo sapiens, UniProt P78545 1-371)
T7 sequence: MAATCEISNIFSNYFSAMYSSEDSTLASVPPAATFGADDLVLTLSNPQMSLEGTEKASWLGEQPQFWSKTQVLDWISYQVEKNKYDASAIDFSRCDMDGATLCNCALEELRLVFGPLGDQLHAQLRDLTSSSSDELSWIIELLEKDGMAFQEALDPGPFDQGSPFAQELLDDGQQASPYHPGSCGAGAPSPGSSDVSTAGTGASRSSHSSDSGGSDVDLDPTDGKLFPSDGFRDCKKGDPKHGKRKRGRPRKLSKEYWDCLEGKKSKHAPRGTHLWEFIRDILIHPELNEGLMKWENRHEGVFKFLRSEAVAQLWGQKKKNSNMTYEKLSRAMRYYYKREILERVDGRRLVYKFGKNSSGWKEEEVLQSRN
In short: as §1

ETV1 = ETV1 (Homo sapiens, UniProt P50549 1-477)
In short: as §1

ETV3L = target: T8, ETV3L (Homo sapiens, UniProt Q6ZN32 1-361)
T8 sequence: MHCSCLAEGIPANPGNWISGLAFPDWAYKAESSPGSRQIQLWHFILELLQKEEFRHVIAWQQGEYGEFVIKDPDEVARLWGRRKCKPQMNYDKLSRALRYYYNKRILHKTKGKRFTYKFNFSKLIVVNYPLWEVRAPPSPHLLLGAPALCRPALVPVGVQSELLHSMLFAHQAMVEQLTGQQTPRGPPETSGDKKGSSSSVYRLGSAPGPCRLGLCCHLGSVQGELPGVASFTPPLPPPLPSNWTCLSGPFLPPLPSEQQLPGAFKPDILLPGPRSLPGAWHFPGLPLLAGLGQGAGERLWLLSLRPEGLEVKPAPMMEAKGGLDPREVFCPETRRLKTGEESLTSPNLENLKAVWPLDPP
In short: as §1

Chain of SPIB (Q01892 whole entry): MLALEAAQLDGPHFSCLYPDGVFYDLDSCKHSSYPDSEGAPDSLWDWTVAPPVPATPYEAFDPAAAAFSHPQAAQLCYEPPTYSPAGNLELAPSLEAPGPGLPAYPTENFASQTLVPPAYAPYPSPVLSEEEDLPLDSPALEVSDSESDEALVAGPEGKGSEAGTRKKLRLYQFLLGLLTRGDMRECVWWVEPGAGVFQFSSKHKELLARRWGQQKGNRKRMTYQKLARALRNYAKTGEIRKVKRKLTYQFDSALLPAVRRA
Chain of ETV5 (P41161 whole entry): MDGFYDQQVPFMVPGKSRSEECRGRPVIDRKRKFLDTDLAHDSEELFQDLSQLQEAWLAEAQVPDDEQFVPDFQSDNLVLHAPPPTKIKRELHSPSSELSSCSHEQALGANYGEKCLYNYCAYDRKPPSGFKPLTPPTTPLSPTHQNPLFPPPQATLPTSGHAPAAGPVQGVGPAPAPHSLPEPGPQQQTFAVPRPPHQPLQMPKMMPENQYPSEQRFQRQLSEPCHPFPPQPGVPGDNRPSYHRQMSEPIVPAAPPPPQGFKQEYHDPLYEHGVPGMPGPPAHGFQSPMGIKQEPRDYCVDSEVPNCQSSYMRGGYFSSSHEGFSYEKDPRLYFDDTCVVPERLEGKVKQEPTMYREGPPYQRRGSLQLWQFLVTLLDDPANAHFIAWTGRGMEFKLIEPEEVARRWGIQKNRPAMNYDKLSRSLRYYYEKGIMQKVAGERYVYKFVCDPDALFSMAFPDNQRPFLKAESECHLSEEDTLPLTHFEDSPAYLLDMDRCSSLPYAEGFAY
Chain of ETV1 (P50549 whole entry): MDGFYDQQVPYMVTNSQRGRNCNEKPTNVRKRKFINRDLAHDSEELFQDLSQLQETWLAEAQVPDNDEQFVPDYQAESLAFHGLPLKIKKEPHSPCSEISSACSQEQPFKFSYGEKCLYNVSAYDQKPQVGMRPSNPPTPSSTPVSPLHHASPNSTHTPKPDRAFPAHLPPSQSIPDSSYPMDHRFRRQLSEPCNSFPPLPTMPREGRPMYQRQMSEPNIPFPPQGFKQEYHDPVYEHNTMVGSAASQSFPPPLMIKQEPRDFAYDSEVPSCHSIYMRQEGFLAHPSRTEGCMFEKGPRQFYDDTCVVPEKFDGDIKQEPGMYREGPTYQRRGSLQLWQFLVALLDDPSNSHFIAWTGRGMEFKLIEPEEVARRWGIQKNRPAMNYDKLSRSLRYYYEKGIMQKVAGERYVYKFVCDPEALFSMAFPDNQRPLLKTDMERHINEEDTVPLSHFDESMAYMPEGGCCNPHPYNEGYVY

| Sequence | binding signal (ERG) | binding signal (SPIB) | binding signal (ETV5) | binding signal (SPIC) | binding signal (SPDEF) | binding signal (ETV3) | binding signal (ELK1) | binding signal (GABPA) | binding signal (ELF3) | binding signal (ETV1) | binding signal (ETV3L) |
| --- | --- | --- | --- | --- | --- | --- | --- | --- | --- | --- | --- |
| ATCCGT | 1.04 fold enrichment (6-mer frequency, TF over GST control) | 1.1 fold enrichment (6-mer frequency, TF over GST control) | 1.05 fold enrichment (6-mer frequency, TF over GST control) | 1 fold enrichment (6-mer frequency, TF over GST control) | 1.41 fold enrichment (6-mer frequency, TF over GST control) | 1.04 fold enrichment (6-mer frequency, TF over GST control) |  |  |  |  |  |
| GCGTAT | 1.03 fold enrichment (6-mer frequency, TF over GST control) | 1.11 fold enrichment (6-mer frequency, TF over GST control) | 1.05 fold enrichment (6-mer frequency, TF over GST control) | 1.07 fold enrichment (6-mer frequency, TF over GST control) |  |  | 1.04 fold enrichment (6-mer frequency, TF over GST control) | 1 fold enrichment (6-mer frequency, TF over GST control) | 1.03 fold enrichment (6-mer frequency, TF over GST control) | 1.05 fold enrichment (6-mer frequency, TF over GST control) | 1.02 fold enrichment (6-mer frequency, TF over GST control) |

Source: paper PMC7862700, “An all-to-all approach to the identification of sequence-specific readers for epigenetic DNA modifications on cytosine”
